Results as given in PubChem BioAssay.

Each molecule was assayed on Sonic hedgehog protein (Shh) (assay: small-molecule binders of Shh protein, primary screen, biochemical, small-molecule microarray, 635/667 nm fluorescence (AID 1151;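 further: Shh protein binding to compounds spotted on small-molecule microarray slides; score combines spot fluorescence intensity with signal-to-noise across triplicate slides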)). Conditions: small-molecule microarray binding, 635 nm fluorescence; higher = more signal.

SMILES | composite z-score
CC(C)[Si](C#C[Si](C(C)C)(C(C)C)C(C)C)(O[C@H](C)c1cn(Cc2cccc(Cl)c2)nn1)C(C)C | 0.632
CC(C)(C)OC(=O)CC[C@]1(C(=O)N2CCCCC2)N=C(c2ccc(OCCCO)cc2)O[C@H]1c1ccccc1CN=[N+]=[N-] | 0.251
CCOC(=O)C[C@H]1[C@H](OC(=O)Cc2ccc3c(c2)OCO3)[C@@H](NC(=O)c2ccccc2)c2cc(OCCCO)ccc2N1C(=O)c1ccc2ccccc2n1 | 0.844
CC(C)CCC[C@@H](C)[C@H]1CC[C@@]2(C)C3=C(CC[C@]12C)[C@@]1(C)CC[C@H](OC(=O)c2ccc(N)cc2)C(C)(C)C1CC3 (stereo not given in full) | 0.49
C=CCC(OC(C)=O)[C@@H]1[C@@H](N(Cc2cccc3ccccc23)C(=O)c2ccc(C)cc2)c2cc(OCCCO)ccc2N1C(=O)c1ccc2ccccc2c1 (stereo not given in full) | 0.788
COC(=O)C(CC#Cc1ccc2c(c1)[C@]1(C(=O)N2)[C@H](c2ccccc2OCCO)N2[C@H](c3ccccc3)[C@H](c3ccccc3)OC(=O)[C@H]2[C@@H]1C(=O)Nc1nc2ccccc2s1)C(=O)OC | 1.46
C=CCOC(=O)[C@@H]1[C@H]2C(=O)O[C@H](c3ccccc3)[C@H](c3ccccc3)N2[C@H](c2ccc(OCCOC(=O)[C@@H]3C[C@@H]4C(=O)N5CCC[C@H]5C(=O)N4[C@@H]3c3cccc(OCCO)c3)cc2)[C@@]12C(=O)Nc1ccc(I)cc12 | 2.01
COc1ccc(C(=O)Nc2ccc(CN3C(=O)[C@]4(O[C@H](CCn5cc([C@H](O)c6ccccc6)nn5)[C@@H]([Si](C)(C)c5ccc(OC)cc5)[C@@H]4C)c4ccccc43)cc2)cc1 | 0.666
CN(C)C(=O)[C@@]1(CCC(=O)OC(C)(C)C)N=C(c2ccc(OCCCO)cc2)O[C@H]1c1ccccc1N=[N+]=[N-] | 0.18
COCCOC(=O)N1C(=O)[C@@]2(c3cc(C#CCCO)ccc31)[C@H](C(=O)NC[C@H](O)c1ccccc1)[C@H]1C(=O)O[C@H](c3ccccc3)[C@H](c3ccccc3)N1[C@@H]2c1ccccc1OCCO | 1.35
COc1ccc([Si](C)(C)[C@H]2[C@H](CCO)O[C@@]3(C(=O)N(Cc4cccc(N5CCOC5=O)c4)c4ccccc43)[C@@H]2C)cc1 | 1.47
CN(C)CCCC[C@@H]1NC(=O)[C@H]2C[C@@H](C(=O)NCCCCCCNC(=O)CS)[C@@H](c3ccc(O)cc3)N2C1=O | 1.92
CC(C)=CCCC(C)=CC(O)C1C=CC2C(=O)N(c3ccccc3)C(=O)C2N1Nc1ccc([N+](=O)[O-])cc1 (stereo not given) | 0.821
COC(=O)[C@@]1(Cc2ccc(OC)cc2)[C@H]2c3cc(C(=O)N(C)C)n(Cc4cc(F)c(F)c(F)c4)c3C[C@H]2CN1C(=O)c1ccccc1 | -0.692
COCCOC(=O)N1C(=O)[C@@]2(c3cc(C#CCC(C(=O)OC)C(=O)OC)ccc31)[C@H](C(=O)N1CCCCCCC1)[C@H]1C(=O)O[C@H](c3ccccc3)[C@H](c3ccccc3)N1[C@@H]2c1ccc(O)cc1 | 1.62
[N-]=[N+]=Nc1ccccc1[C@H]1OC(c2ccc(OCCCO)cc2)=N[C@@]1(Cc1ccccc1)C(=O)NCc1ccccc1 | -0.272
COC(=O)C(CC#Cc1ccc2c(c1)[C@]1(C(=O)N2)[C@H](c2ccc(O)cc2)N2[C@H](c3ccccc3)[C@H](c3ccccc3)OC(=O)[C@H]2[C@@H]1C(N)=O)C(=O)OC | -0.907
C=CCNC(=O)[C@H]1[C@@H]2C(=O)O[C@@H](c3ccccc3)[C@@H](c3ccccc3)N2[C@@H](c2ccc(OCCO)cc2)[C@]12C(=O)N(C(=O)OCCOC)c1ccc(C#CC3=CCCCC3)cc12 | 1.32

SMILES | composite z-score
COC(=O)[C@@]1(Cc2ccccc2)[C@H]2c3cc(C(=O)N(C)C)n(Cc4ccccn4)c3C[C@H]2CN1C(=O)c1ccccc1 | -0.709
O=C(Nc1cc(Br)ccc1C(=O)NCc1cccc(O)c1)c1ccccc1 | 0.349
NCCCCCCNC(=O)[C@H]1C[C@H]2C(=O)N3CCC[C@H]3C(=O)N2[C@H]1c1ccc(O)cc1 | 1.86
C#CCNS(=O)(=O)N(C)C | 0.666
CCCC=C(CCC)[C@@H](NS(=O)(=O)CC)c1ccccc1 | -0.324
CN(C)CCCCCCNC(=O)[C@@H]1C[C@@H]2C(=O)NCC(=O)N2[C@@H]1c1ccc(O)cc1 | 1.93
NC(=O)NCC#Cc1ccc2c(c1)[C@]1(C(=O)N2)[C@H](c2ccc(O)cc2)N2[C@H](c3ccccc3)[C@H](c3ccccc3)OC(=O)[C@H]2[C@@H]1C(N)=O | 0.0139
COCCCNC(=O)[C@@]1(C)c2ccccc2C(=O)N(c2ccc(C)cn2)[C@H]1c1ccc(CO)cc1 | -0.0308
COCCCNC(=O)[C@]1(Cc2ccccc2)N=C(c2ccc(OCCCO)cc2)O[C@@H]1c1ccccc1N=[N+]=[N-] | -0.46
CCCC=C(CCC)[C@@H](NC(=O)Cc1ccccc1)c1ccc(C(=O)OC)cc1 | -0.284
COc1ccc([Si](C)(C)[C@@H]2[C@@H](CCO)O[C@]3(C(=O)N(Cc4ccccc4)c4ccc(N5CCCCC5=O)cc43)[C@H]2C)cc1 | 1.44
COc1ccc(CCNC(=O)[C@@H]2c3ccccc3C(=O)N(Cc3ccccc3)[C@H]2c2ccc(CO)cc2)cc1 | 0.832
O=C(CS)NCCCCCNC(=O)[C@@H]1C[C@@H]2C(=O)N3CCC[C@H]3C(=O)N2[C@@H]1c1ccc(O)cc1 | 0.837
COC(=O)[C@]1(Cc2ccccc2CN=[N+]=[N-])N=C(c2ccc(OCCCO)cc2)O[C@@H]1c1ccccc1 | -1.19
COc1ccc([Si](C)(C)[C@@H]2[C@@H](CC(=O)N(CCO)Cc3ccccc3)O[C@]3(C(=O)N(Cc4ccc(N5CCOC5=O)cc4)c4ccccc43)[C@H]2C)cc1 | 1.95
[N-]=[N+]=NCc1ccccc1C[C@]1(C(=O)NCCN2CCOCC2)N=C(c2ccc(OCCCO)cc2)O[C@H]1c1ccccc1 | 1.1
COC(=O)[C@H]1N=C(c2ccc(OCCCO)cc2)O[C@H]1c1ccccc1CN=[N+]=[N-] | 0.166
